Screening results from PubChem.
Only a selection was taken, and hits are over-represented in it overall.
RMI-FANCM inh – inhibitors of human RMI core complex binding to FANCM MM2 | 70,000 tested, 0.58% active | Fluorescence polarization, RMI core complex with F-MM2 peptide; hits give low values | FP signal (polarization) at 33 µM; in the data active = FP signal below about 40
Hits are given with their value; – = inactive; ! = a repeat was not active.

SMILES | RMI-FANCM inh
CCN(CC)C(=O)N[C@@H]1C[C@@H]2c3cccc4[nH]cc(c34)C[C@H]2N(C)C1 | –
Nc1c(Cl)cc([N+](=O)[O-])cc1[N+](=O)[O-] | –
COc1cccc(OCC(=O)N2CCN(Cc3nc(-c4ccc(F)cc4)cs3)CC2)c1 | –
Cc1cc(NC(=O)c2cccn(Cc3cccc([N+](=O)[O-])c3)c2=O)ccc1Br | –
O=C(COc1ccccc1)N1CCN(Cc2nc(-c3cccs3)cs2)CC1 | –
CCN(CC)C(=O)N[C@H]1C=C2c3cccc4[nH]cc(c34)C[C@H]2N(C)C1 | 20
CN1CCN(c2cc(NCCCO)c([N+](=O)[O-])c3nonc23)CC1 | –
CC(O)c1ccc(Br)cc1 (configuration not stated) | –
O=C(CCS(=O)(=O)c1ccccc1)Nc1ccc(Br)cc1C(=O)c1ccccc1Cl | –
CC(C)(C)NCC(O)c1cc(Cl)c(N)c(Cl)c1 (configuration not stated) | 4!
CC[C@@]1(O)C[C@H](O[C@H]2C[C@H](N(C)C)[C@H](O)[C@H](C)O2)c2c(cc3c(c2O)C(=O)c2c(O)ccc(O)c2C3=O)[C@H]1C(=O)OC | –
Cc1cccc(NC(=O)c2cccn(Cc3ccc(Br)cc3)c2=O)c1C | –
O=C(Cc1cccs1)N1CCN(Cc2nc3ccccc3n2Cc2ccccc2)CC1 | –
O=C(/C=C/c1ccccc1)Nc1ccc(Br)cc1C(=O)c1ccccc1Cl | –
O=C(CN1C(=O)CCC1=O)C(=O)Nc1ccc(Br)cc1C(=O)c1ccccc1Cl | –
S=P(N=C(N1CCOCC1)C(Cl)(Cl)Cl)(N1CCOCC1)N1CCOCC1 | –
O=C(/C=C/c1cccs1)C(=O)Nc1ccc(Br)cc1C(=O)c1ccccc1Cl | 30
CC(=O)O[C@@H]1CC[C@]2(C)C3CC[C@]4(C)C(=O)CCC4C3CC[C@H]2C1 (some centres not stated) | –
COC(=O)NC(C(Cl)(Cl)Cl)P(=O)(OC)OC (configuration not stated) | –
CC(C)CC(NC(=O)C(Cc1ccccc1)NC(=O)CNC(=O)CNC(=O)C(N)Cc1ccc(O)cc1)C(=O)O (configuration not stated) | –
CC[C@@H]1C=C/C=C/C[C@H](C)[C@@H](O)[C@](C)(O)C(=O)[C@H](C)[C@@H](O)[C@H](C)C(=O)[C@H](C)[C@@H](O)[C@H](C)/C=C/C(=O)O[C@H]2[C@@H](C)[C@@H](CC1)O[C@@]1(CC[C@@H](C)[C@@H](CC(C)O)O1)[C@@H]2C (some centres not stated) | –
CC[C@@]1(O)C[C@H](O[C@H]2C[C@H](N(C)C)[C@H](O)[C@H](C)O2)c2c(cc3c(c2O)C(=O)c2c(O)cccc2C3=O)[C@H]1C(=O)OC | –
CC[C@@H]1[C@@H](OC(C)=O)N2C3C[C@H]1C1C(OC(C)=O)[C@]4(C[C@@H]12)c1ccccc1N(C)[C@@H]34 (some centres not stated) | –
CC(=O)c1cccc(NC(=O)c2cccn(Cc3ccccc3C)c2=O)c1 | –
CC(C)(O)[C@@H]1[C@H]2OC(=O)[C@@H]1[C@]1(O)C[C@H]3O[C@]34C(=O)O[C@H]2[C@]14C | –
SMILES | RMI-FANCM inh
Cc1ccccc1Cn1cccc(C(=O)Nc2cccc(Cl)c2Cl)c1=O | 10
CC(C)(O)[C@@H]1[C@H]2OC(=O)[C@@H]1[C@]1(O)C[C@H]3O[C@]34C(=O)O[C@H]2[C@]14C (tested in a mixture with another compound) | 30
CC(=O)O[C@H]1CC[C@@]2(C)C(=CC[C@@H]3[C@@H]2CC[C@]2(C)C(=O)CC[C@@H]32)C1 | 9
CC(CO)NC(=O)C1C=C2c3cccc4[nH]cc(c34)C[C@H]2N(C)C1 (some centres not stated) | –
Cc1ccc(S(=O)(=O)N(C)c2ccc(OCC(=O)Nc3ccc([N+](=O)[O-])c(C(F)(F)F)c3)cc2)cc1 | –
C[C@]12CC[C@H](O)CC1=CC[C@@H]1[C@@H]2CC[C@@]2(C)[C@H]1CC[C@]2(C)O | –
O=C(COc1ccc(Cl)cc1Cl)N1CCN(Cc2nc(C3CC3)cs2)CC1 | –
Cc1cccc(NC(=O)c2cccn(Cc3ccc(F)cc3)c2=O)n1 | –
O=C(NC(=S)Nc1ccccc1Cl)c1csc([N+](=O)[O-])c1 | –
CC[C@@]1(O)C[C@H](O)c2c(cc3c(c2O)C(=O)c2c(O)ccc(O)c2C3=O)[C@H]1C(=O)OC | 26
